Data reported in paper PMC4336329 (PLoS ONE, 2015).
The whole screen tested about 310,000 compounds, of which about 14,000 (4.5%) showed an effect of 50% or more. Effects have a minus sign here. This excerpt belongs to a sample that is enriched for strong results.

Biological target: human ether-à-go-go-related gene (hERG) potassium channel (human, UniProt Q12809)
Test: primary screen, population patch clamp on CHO cells stably expressing hERG; higher = less effect of the substance
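Also: peak tail current of the secondary pulse compared with the same well before compound.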

Sequence of human ether-à-go-go-related gene (hERG) potassium channel (Q12809 whole entry, looked up): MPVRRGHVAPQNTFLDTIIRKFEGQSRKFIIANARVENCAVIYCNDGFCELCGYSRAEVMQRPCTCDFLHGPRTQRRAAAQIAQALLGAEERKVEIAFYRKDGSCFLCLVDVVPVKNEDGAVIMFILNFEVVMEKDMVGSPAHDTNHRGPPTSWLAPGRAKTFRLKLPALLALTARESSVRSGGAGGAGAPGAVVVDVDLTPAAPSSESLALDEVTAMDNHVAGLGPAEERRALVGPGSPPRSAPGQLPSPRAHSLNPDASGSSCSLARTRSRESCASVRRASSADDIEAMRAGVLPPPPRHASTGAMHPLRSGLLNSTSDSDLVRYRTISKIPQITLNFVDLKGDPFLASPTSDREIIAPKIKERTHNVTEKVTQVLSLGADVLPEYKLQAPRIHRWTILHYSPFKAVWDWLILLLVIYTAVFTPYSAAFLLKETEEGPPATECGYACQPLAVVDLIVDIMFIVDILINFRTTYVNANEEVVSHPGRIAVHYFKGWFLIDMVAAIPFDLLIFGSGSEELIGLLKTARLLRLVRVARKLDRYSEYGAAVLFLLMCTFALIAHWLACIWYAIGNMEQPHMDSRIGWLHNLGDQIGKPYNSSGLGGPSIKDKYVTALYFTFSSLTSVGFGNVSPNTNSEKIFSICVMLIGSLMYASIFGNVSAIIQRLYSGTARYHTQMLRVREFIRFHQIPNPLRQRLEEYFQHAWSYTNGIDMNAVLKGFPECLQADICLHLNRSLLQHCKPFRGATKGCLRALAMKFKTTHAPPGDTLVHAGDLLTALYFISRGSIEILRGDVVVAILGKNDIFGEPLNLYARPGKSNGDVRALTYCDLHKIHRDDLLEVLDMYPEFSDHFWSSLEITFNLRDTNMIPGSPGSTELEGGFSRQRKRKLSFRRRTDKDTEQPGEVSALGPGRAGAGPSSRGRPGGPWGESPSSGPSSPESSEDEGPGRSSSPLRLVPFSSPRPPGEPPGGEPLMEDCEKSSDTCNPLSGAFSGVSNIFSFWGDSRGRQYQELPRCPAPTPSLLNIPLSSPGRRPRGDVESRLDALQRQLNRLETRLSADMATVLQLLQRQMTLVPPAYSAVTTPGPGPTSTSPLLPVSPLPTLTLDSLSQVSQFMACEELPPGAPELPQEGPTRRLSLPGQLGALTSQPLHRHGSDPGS

Structure (SMILES) | hERG current change (%, negative = inhibition) at 10uM
CCc1ccc(OCC(O)CN2CCCC2)cc1.Cl (centres unmarked) | -13.8%
C=CCn1c(SCC(=O)N2CC(=O)Nc3ccccc32)nc2scc(-c3ccccc3)c2c1=O | -1.72%
COC(=O)c1ccc(CN2CCC(Oc3cccc(C(=O)N4CCOCC4)c3)CC2)cc1 | -22.7%
N#Cc1nc(-c2ccco2)oc1N1CCCC1 | -11.1%
Cc1nc2nc(C)c(CCC(=O)N3CCN(c4ccccn4)CC3)c(C)n2n1 | -46.1%
CCC(C)(CC(=O)N(C)CCC#N)c1ccccc1 (centres unmarked) | -0.111%
CCN(CC)S(=O)(=O)c1ccc(C)c(NC(=O)CNc2cccc(S(=O)(=O)N3CCOCC3)c2)c1 | -17.7%
N/C(=N\OC(=O)COc1ccc2ccccc2c1Br)c1cccnc1 | 12.9%
Cc1onc(-c2ccccc2Cl)c1C(=O)Nc1ccc(-c2nnc3n2CCCCC3)cc1 | -4.31%
COc1ccc(-c2nn(-c3ccccc3)cc2C2CC(c3cccs3)=NN2C(=O)CCCC(=O)O)cc1 (centres unmarked) | 17.9%
Cc1sc(NC(=O)c2ccco2)c(C(c2cccnc2)N2CCN(CCO)CC2)c1C (centres unmarked) | -20.9%
CCOCCCNC(=O)CN1C(=O)/C(=C/c2ccccc2C)Sc2ccccc21 | -8.45%
COc1cccc(NC(=S)NC2CC3CCCC(C2)N3C2CCCC2)c1 (centres unmarked) | -33.6%
O=C(c1cccc(OC2CCN(C3CCCC3)CC2)c1)N1CCCCCCC1 | -36%
CC12CCC(=O)N1C(C(=O)Nc1cccc3ccccc13)CS2 (centres unmarked) | 4.6%
CN1CCN(C(=S)NCCc2ccccc2)CC1.O=C(O)C(=O)O | -14.5%
COc1ccc2[nH]c3c(c2c1)CCNC3=O | 7.33%
Cc1ccccc1CN1CCN(C/C=C/c2ccccc2)CC1 | 8.81%
O=C(OCc1cccc([N+](=O)[O-])c1)c1ccc2ccccc2n1 | 7.33%

Structure (SMILES) | hERG current change (%, negative = inhibition) at 10uM
Cc1n[nH]c(C)c1S(=O)(=O)N1CCCC(C(=O)N2CCN(c3ccc(Cl)cc3)CC2)C1 (centres unmarked) | -75.1%
CCn1ccnc1CN(C)C(=O)CCc1nnc(CCCc2ccccc2)o1 | -7.7%
FC(F)(F)c1cccc(Cc2noc(CN3CCCCC3c3ccccn3)n2)c1 (centres unmarked) | -8.11%
CCCc1cc(=O)oc2cc(OCC(=O)NCCCn3ccnc3)ccc12 | -47.1%
CC(C)(CN1CCNCC1)NS(=O)(=O)c1ccc(Cl)cc1 | -60.3%
Cc1ccc(C2CC(=O)Nc3c2ccc2ccccc32)cc1[N+](=O)[O-] (centres unmarked) | 6.65%
COc1c(S(=O)(=O)NCCN2CCOCC2)ccc(Cl)c1Cl | -16.3%
COc1cccc(-n2c(CN3CCN(c4ccccn4)CC3)nc3ccc([N+](=O)[O-])cc3c2=O)c1 | -40%
Cc1cc(=O)[nH]c(N2CCN(C(=O)c3ccco3)CC2)n1 | 14%
CC(=O)c1sc(NC(=O)CSCc2c(C)noc2C)nc1-c1ccccc1 | -27.4%
Cc1[nH]n(-c2ccc([N+](=O)[O-])cc2)c(=O)c1C=NCCc1c(C)[nH]c2ccccc12 | 1.38%
Cc1cc(C)c(NC(=O)c2cn3c4c(c(N5CCN(C)CC5)c(F)cc4c2=O)OCC3C)c(C)c1 (centres unmarked) | -51.7%
COc1ccccc1N1CCN(C2CCCN(C(=O)c3oc(C)cc3C)C2)CC1 (centres unmarked) | -47.9%
O=C(CSc1nc(-c2ccccc2)nn1C(=O)c1ccccc1)Nc1cccc([N+](=O)[O-])c1 | 2.83%
C[N+]1(C)CCC(OC(=O)C(c2ccccc2)c2ccccc2)CC1.[I-] | 1.2%
Cc1cccc(Nc2c3c(nc4ccccc24)CCC3)c1.Cl | -71.5%
CC(C)(C)c1ccc(OCCNC(=S)NC(=O)c2cccnc2)cc1 | -16.3%
O=C(COc1ccc(S(=O)(=O)N2CCCC2)cc1Cl)NCc1cccnc1 | -55%
COc1ccc(Nc2cc(C(=O)NCCCN3CCN(C)CC3)c3ccccc3n2)cc1OC | 1.49%

Structure (SMILES) | hERG current change (%, negative = inhibition) at 10uM
COc1cccc(CNCCc2ccc3c(c2)OCO3)c1OC.O=C(O)C(=O)O | -15.5%
CCCn1c(NCc2cccs2)nc2ccccc21 | -29.3%
CCOC(=O)N1CCN(C(=O)c2cc(COc3ccc(F)cc3F)on2)CC1 | -17.1%
Cc1ccc(C(=O)OCC(=O)NCc2ccco2)cc1 | -8.9%
COc1cccc(-n2c(CN3CCN(C)CC3)nc3ccc([N+](=O)[O-])cc3c2=O)c1 | -33.1%
CC1CCN(S(=O)(=O)c2ccc(NC(=O)C3CSC4(C)CCC(=O)N34)cc2)CC1 (centres unmarked) | -6.34%
Cc1ccc(C(=O)N/C(=C\c2cccs2)C(=O)NCCCn2ccnc2)cc1 | -70.3%
C/C(=N\Nc1ccc2nncn2n1)c1ccc(Br)s1 | 6.83%
Cc1ccc(OCC(O)CNCc2ccc(F)cc2)cc1 (centres unmarked) | -40.5%
O=C(CN(Cc1ccco1)C(=O)c1cc(=O)[nH]c2ccccc12)Nc1ccccc1Br | -53.5%
CC(C)=C1C2CCC1C1C(=O)N(c3nccs3)C(=O)C21 (centres unmarked) | 33%
O=C(CCN1CCN(C/C=C/c2ccccc2)CC1)Nc1ccccc1 | -74.9%
COc1c(C)cc(C(=O)C2CCCN(C(=O)/C=C/c3ccccn3)C2)cc1C (centres unmarked) | -15.8%
O=C(COC(=O)c1cccnc1Cl)Nc1ccc2c(c1)OCO2 | 2.28%
O=C(/C=C/c1ccc(F)cc1)N1CCCc2ccccc21 | -62.7%
Cc1cccc2cc(CN(CCCO)C(=O)Nc3ccccc3Cl)c(=O)[nH]c12 | 5.32%
CC(=O)Nc1c(-c2ccccc2)nc2ccc(Cl)cn12 | 5.29%
COc1ccc(S(=O)(=O)N2CCCCC2)cc1NC(=O)c1ccc([N+](=O)[O-])o1 | -2.81%
